Test results: PubChem BioAssay AID2227 (Johns Hopkins Ion Channel Center, 2009)
Out of some 310,000 compounds screened, about 1,300 (0.42%) were called active.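 How the source made its calls: active means B-score of calcium response area above 5 SD of library B-scores, with initial fluorescence ratio within 5 SD of library; inactive means the rest.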 The sample as a whole holds a higher share of actives than the screen did.

Target: Short transient receptor potential channel 4 (Mus musculus) (UniProt Q9QUQ5)
Experiment: positive allosteric modulators of TRPC4, primary screen, cell-based, mouse TRPC4beta, HEK293 mu-opioid, Fluo-4 calcium (AID 2227);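 on B-score: B-score of integrated fluorescence ratio over time as area under calcium response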
Conditions: DAMGO EC20, Fluo-4 Ca2+ flux, at 10 µM; stronger effect = higher value

Sequence of Short transient receptor potential channel 4 (Mus musculus) (Q9QUQ5 whole entry, looked up): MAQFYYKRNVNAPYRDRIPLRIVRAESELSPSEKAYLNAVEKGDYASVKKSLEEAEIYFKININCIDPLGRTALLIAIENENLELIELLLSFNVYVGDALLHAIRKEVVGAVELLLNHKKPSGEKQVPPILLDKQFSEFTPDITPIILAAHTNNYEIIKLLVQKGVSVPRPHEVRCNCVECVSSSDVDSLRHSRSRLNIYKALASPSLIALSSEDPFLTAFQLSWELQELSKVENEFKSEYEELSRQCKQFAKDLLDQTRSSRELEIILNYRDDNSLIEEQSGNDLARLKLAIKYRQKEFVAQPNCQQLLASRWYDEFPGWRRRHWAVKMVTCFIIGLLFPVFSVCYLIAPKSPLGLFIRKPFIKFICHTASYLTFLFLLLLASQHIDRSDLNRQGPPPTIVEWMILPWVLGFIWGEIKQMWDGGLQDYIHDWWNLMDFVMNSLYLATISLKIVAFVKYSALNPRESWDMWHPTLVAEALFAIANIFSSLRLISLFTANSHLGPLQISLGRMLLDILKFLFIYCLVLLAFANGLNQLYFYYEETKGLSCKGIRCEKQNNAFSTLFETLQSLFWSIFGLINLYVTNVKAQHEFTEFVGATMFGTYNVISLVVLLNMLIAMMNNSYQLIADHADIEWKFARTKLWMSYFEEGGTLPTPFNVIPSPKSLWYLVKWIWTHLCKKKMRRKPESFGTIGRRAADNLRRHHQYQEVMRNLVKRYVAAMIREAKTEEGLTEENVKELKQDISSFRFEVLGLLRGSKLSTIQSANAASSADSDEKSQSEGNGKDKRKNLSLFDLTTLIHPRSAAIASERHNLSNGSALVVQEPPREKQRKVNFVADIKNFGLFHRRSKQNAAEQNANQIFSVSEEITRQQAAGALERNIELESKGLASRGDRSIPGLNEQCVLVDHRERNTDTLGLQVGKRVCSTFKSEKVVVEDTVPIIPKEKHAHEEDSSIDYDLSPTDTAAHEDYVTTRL

B-score, active:
Cc1cccn2c(=O)c(/C=C(\C#N)C(N)=O)c(N3CCCCCC3)nc12 12
O=S(=O)(c1ccc(F)cc1)N1CCN(Cc2ccccc2C(F)(F)F)CC1 11
COCCN(CCOC)S(=O)(=O)c1ccc(/C(O)=C(\C#N)c2nc3ccccc3[nH]2)cc1 11
COc1ccc(S(=O)(=O)NCCCc2ccccc2)cc1 32
O=C(CN1CCN(c2ncc(C(F)(F)F)cc2Cl)CC1)Nc1ccc2c(c1)OCO2 10
CCOc1ccc(Nc2nc(Cc3nnc(SCC(=O)c4ccc(C)cc4)o3)cs2)cc1 30
CCc1c(C)nc2c(-c3ccccc3)c(C)nn2c1Nc1ccc(NC(C)=O)cc1 27
COC(=O)c1ccccc1N=Nc1c(C)[nH][nH]c1=O 59
COC(=O)C1=C(C)NC2=C(C(=O)c3ccccc32)C1c1ccc(-c2ccc(C(=O)O)cc2)o1 (centres undefined) 16
CCN1/C(=C\c2ccc3ccccc3[n+]2CC)Sc2cc(C)ccc21 13
Oc1c(Br)cccc1/C=N/Nc1c(F)c(F)c(F)c(F)c1F 11
N=c1c2c3c(sc2ncn1N)CCCCC3 10
CN(C)c1ccc(/C=C2\NC(=S)N(Cc3ccccc3)C2=O)cc1 14
CCOC(=O)c1cc2cc3ccccc3cc2oc1=O 13
Cc1cc(NC(=O)CCN2CCN(Cc3ccccc3)CC2)ccc1Br 20
O=c1c2ccccc2oc2nc(C3CCCCC3)n(Cc3ccco3)c(=O)c12 29
CN(C)CCCNC(=O)/C=C/c1ccc(OCc2c(F)cccc2Cl)cc1 16
CC(=O)c1ccc(N2CCN(C(=O)C3CCN(S(=O)(=O)c4ccc5c(c4)CC(C)N5C(=O)C4CC4)CC3)CC2)cc1 (centres undefined) 19
Clc1c(OCCCn2ccnc2)ccc2ccccc12 15
Cc1sc2nc(SCC(N)=O)n(C)c(=O)c2c1C 29
CCCOc1ccccc1C1CC(=O)Nc2cc3c(cc21)OCO3 (centres undefined) 14
Cc1ccc(/C=N/NC(=S)NC2CCCCC2)o1 35
CC(=O)Nc1ccc(S(=O)(=O)N2CCN(CCCOc3cc(C)ccc3C)CC2)cc1 32

B-score, inactive:
O=C(Nc1cccc(Cl)c1N1CCOCC1)c1cccnc1
C/C(=C/c1ccccc1)C(=O)N1CCN(c2ccccc2)CC1
CCOC(=O)N1CCN(C(=O)c2ccc(S(=O)(=O)Nc3cccc(C(F)(F)F)c3)cc2)CC1
CC(C)c1c(C(=O)N/N=C/c2ccc(-c3ccccc3)cc2)nnn1-c1nonc1N
CCOc1cc(C(=S)N2CCOCC2)ccc1O
Cc1cccc(C)c1NC(=O)C1(N(C(=O)c2ccccn2)c2ccc(O)cc2)CCCCC1
O=C(NCCc1ccccc1)C1CC1
CC(=O)c1c(C)n(-c2ccc(N(C)C)cc2)c2ccc(OCC(N)=O)cc12
O=C(CN1CCN(C(=O)c2ccco2)CC1)Nc1ccc2c(c1)OCO2
CCOc1ccc(S(=O)(=O)NCCCn2ccnc2)cc1NC(C)=O
COC(=O)c1cc(C(=O)OCC(=O)Nc2cc(C)on2)cc([N+](=O)[O-])c1
CC(=O)c1ccccc1OCc1ccc(C(=O)c2ccccc2)cc1
CCN(CCn1cccn1)Cc1cn[nH]c1-c1ccc(OC)cc1F
Cc1ccc(CN(CC(=O)NC2CCCCC2)C(=O)c2csnn2)cc1
CCOc1ccccc1NC(=S)NC(=O)CCc1ccccc1
Cc1cccc(OCCCC(=O)Nc2ccc(S(=O)(=O)N3CCCC3)cc2)c1
COc1ccc(-c2cc(C(=O)N3CCN(Cc4ccc5c(c4)OCO5)CC3)on2)cc1OC
CC(C)Oc1ccc(CC(=O)NNC(=S)Nc2ccc(Br)cc2)cc1
CC(=O)O[C@]1(C(C)=O)CC[C@H]2[C@@H]3C=C(C)C4=CC(=O)CC[C@]4(C)[C@H]3CC[C@@]21C
COc1ccccc1CNS(=O)(=O)CC12CCC(CC1=O)C2(C)C (centres undefined)
O=C(NNC(=O)C1C2CCC(C2)C1C(=O)O)c1ccc(Cl)cc1 (centres undefined)
COc1ccc(C)cc1NC(=S)N1CCOCC1
COc1ccccc1OCc1ccc(C(=O)N2CCN(C)CC2)o1
Brc1c(CSc2nncc3ccccc23)nc2ccccn12
O=C(CN1CCN(c2ccccn2)CC1)N1CCc2ccccc21
CCCOc1ccc(Cn2ccnc2)cc1[N+](=O)[O-]
COc1ccccc1NC(=O)c1cc(Cl)nc2ccccc12
COc1cccc(NC(=O)CSc2nccn(-c3ccc4c(c3)OCCO4)c2=O)c1
CCC(C)Sc1nc2c(cnn2-c2ccc(F)cc2)c(=O)[nH]1 (centres undefined)
C=CCSc1nnc(N2C(=O)C(O)=C(C(=O)c3ccco3)C2c2ccc(F)cc2)s1 (centres undefined)
Cc1[nH][nH]c(=O)c1N=Nc1ccccc1
CCc1ccc(/C=N/NC(=O)c2nnn(-c3nonc3N)c2CN2CCc3ccccc32)cc1
CCC(C)(C)NC(=O)c1cc([N+](=O)[O-])ccc1N1CCCCC1
O=c1c2ccccc2oc2nc3n(c(=O)c12)CCCS3
COc1cc(C(=O)N2CCN(C)CC2)cc(OC)c1OC
N#Cc1cc([N+](=O)[O-])ccc1NCC1CCCO1 (centres undefined)
Brc1ccccc1/C=N/Nc1nc2ccccc2o1
C=CCc1cc(C)ccc1OCCCn1ccnc1
O=C1c2ccccc2C(=O)c2c1cccc2N1CCN(C/C=C/c2ccccc2)CC1
Cc1cc(-c2ccccc2)n2nc(C)c(-c3ccccc3)c2n1
C=CCNC(=O)CC12CC3CC(C1)CC(CC(=O)NCC=C)(C3)C2
O=C(NCCN1CCOCC1)c1cc(Sc2cccc(Cl)c2)nc2ccccc12
CC(=O)c1ccc(N2CCN(S(=O)(=O)c3ccc4c(c3)CC(=O)N4C)CC2)cc1
Cc1cccc(Cn2c(SCCO)nc3c2c(=O)n(C)c(=O)n3C)c1
C/C(=N\NC(=S)NC1CCCCC1)c1ccc(C)o1
COC(=O)C(C)Sc1nc2c(c(=O)n(C)c(=O)n2C)n1Cc1cccc(C)c1 (centres undefined)
COc1cc(CCC(=O)Nc2ccncc2Cl)cc(OC)c1OC
ONC(=Nc1ccccc1)c1ccccc1Cl
CSc1nnc(C2CCCN(CC(=O)Nc3ccccc3N3CCOCC3)C2)n1C(C)C (centres undefined)
CC(=O)Nc1ccc(N2CCOCC2)c(C(=O)Nc2cccc(C)c2)c1
Cc1nn(CC(=O)Nc2ccc(N(C)C)cc2)c(C)c1[N+](=O)[O-]
CCn1cc(CN2CCN(CC(C)(C)C)C(CCO)C2)c2ccccc21 (centres undefined)
CCCc1nc2scc(-c3ccc(C)cc3)c2c(=O)n1N
COc1ccc(N2CC(C(=O)NCCN3C(=O)S/C(=C\c4cccnc4)C3=O)CC2=O)c(OC)c1 (centres undefined)
COc1ccccc1C1C2=C(COC2=O)Nc2cc3c(cc21)OCO3 (centres undefined)
CS/C(=C\C(=O)c1ccco1)Nc1ccccc1Cl
CC(Sc1nn(-c2ccc(Cl)cc2)c(=S)s1)C(=O)NCC1CCCO1 (centres undefined)
COCCCNC(=S)NC(=O)c1ccccc1
CCc1nc2oc3ccccc3c(=O)c2c(=O)n1Cc1ccc(OC)cc1
O=C(Nc1cccc(Cl)c1N1CCOCC1)c1ccc2c(c1)OCCO2
CCc1c(C)nc(N)n2c(SCC(=O)NC3CCCCC3)nnc12
Cc1cccc(N2CCN(C(=O)c3cnn4c(C(F)F)cc(-c5ccccc5)nc34)CC2)c1C
NC(=O)C1(N2CCCCC2)CCN(C(=O)c2ccc(C#Cc3ccccc3)o2)CC1
O=C(NCc1cccc(C(F)(F)F)c1)c1cccc(S(=O)(=O)N2CCN(Cc3ccccc3)CC2)c1
COc1nnc(-c2ccc(C)c(S(=O)(=O)N(C)C)c2)c2ccccc12
COCCCNC(=O)/C(C#N)=C/c1c(N2CCCCCC2)nc2ccccn2c1=O
COC(=O)c1ccc(C(=O)OC)c(NC(=S)N2CCN(c3cc(Cl)ccc3C)CC2)c1
O=S(=O)(c1ccccc1)c1nc(-c2ccccc2)oc1NCCCN1CCOCC1
CCCCn1c(N)c(N(CC(C)C)C(=O)c2cccc(S(=O)(=O)N3CC(C)OC(C)C3)c2)c(=O)[nH]c1=O (centres undefined)
CSc1ccccc1NC(=O)CN(C)CC(=O)Nc1ccc(Cl)cc1[N+](=O)[O-]
COc1ccccc1C(=O)Nc1ccnn1C1CCN(Cc2cnn(C)c2)CC1
COC(C[C@H](O)CC(=O)COCc1ccccc1)OC
Fc1ccccc1/C=N/Nc1cc(N2CCCCC2)ncn1
COc1cc(NS(=O)(=O)c2ccc(NC(=S)NC(=O)c3ccccc3)cc2)nc(OC)n1
CN(N)c1nc(N2CCCC2)nc(N2CCCC2)n1
O=c1c(-c2ccccc2Cl)c[nH]n1-c1ccccc1
CCOc1ccccc1NS(=O)(=O)c1c[nH]c(C(=O)OC)c1
COc1cccc(/C=C/C(=O)OCC(=O)N2CCCc3ccccc32)c1
O=C(NCC(=O)N1CCN(c2ncc(C(F)(F)F)cc2Cl)CC1)c1ccc(Br)o1
O=C(Nc1nnc(SCc2c(Cl)cccc2Cl)s1)c1cccc([N+](=O)[O-])c1
CCOC(=O)NN1C(=O)c2ccccc2NC1c1ccccc1O (centres undefined)
Cc1cc(/C=N/n2cnnc2)c(C)n1-c1ccc2ncccc2c1
CN1CCN(c2ccc(CNS(=O)(=O)c3cccc(F)c3)cc2)CC1
NC(=O)C1=C[C@H](c2csc3ccccc23)C[C@H](OCc2ccc(CO)cc2)O1
CC(NC(=O)COc1cccnc1[N+](=O)[O-])c1ccc(Cl)cc1Cl (centres undefined)
Cc1ccc(Cl)cc1NC(=O)CN1CCN(S(=O)(=O)N2CCOCC2)CC1
